Results filed as inconclusive are left out. Active and inactive are the calls of the source. The calls were made as follows: active = hit-call score of the fitted dose curve at least 0.9, where 1 is the maximum; inconclusive = response in the unintended direction; inactive = score below 0.9.

Sequence of human Serum/Glucocorticoid Regulated Kinase 1 (SGK1), SGK1 (gene 6446) (O00141 whole entry, looked up): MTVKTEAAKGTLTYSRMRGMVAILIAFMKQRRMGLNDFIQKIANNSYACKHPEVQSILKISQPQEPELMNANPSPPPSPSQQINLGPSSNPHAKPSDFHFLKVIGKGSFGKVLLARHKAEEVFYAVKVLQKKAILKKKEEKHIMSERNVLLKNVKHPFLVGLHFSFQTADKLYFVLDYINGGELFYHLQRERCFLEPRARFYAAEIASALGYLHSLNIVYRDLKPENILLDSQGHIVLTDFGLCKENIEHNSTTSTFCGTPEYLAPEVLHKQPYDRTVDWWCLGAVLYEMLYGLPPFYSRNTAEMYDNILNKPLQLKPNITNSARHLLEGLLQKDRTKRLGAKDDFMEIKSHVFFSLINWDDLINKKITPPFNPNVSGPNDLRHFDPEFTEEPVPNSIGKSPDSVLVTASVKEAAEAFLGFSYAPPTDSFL

The assay concerns the target human Serum/Glucocorticoid Regulated Kinase 1 (SGK1), SGK1 (gene 6446) (UniProt O00141). Briefly: NVS_ENZ_hSGK1: NovaScreen (NVS) Enzymatic Assay for human Serum/Glucocorticoid Regulated Kinase 1 (SGK1). Here is the method: NVS_ENZ_hSGK1 is a biochemical, single-readout assay that uses extracted gene-proteins in a cell-free assay. Measurements were taken 1 hour after chemical dosing in a 96-well plate.NVS_ENZ_hSGK1 is one of one assay component(s) measured or calculated from the NVS_ENZ_hSGK1 assay. It is designed to make measurements of enzyme activity, a form of enzyme reporter, as detected with fluorescence intensity signals by Fluorescence and electrophoretic mobility shift technology.Data from the assay component NVS_ENZ_hSGK1 was analyzed into 1 assay endpoint. This assay endpoint, NVS_ENZ_hSGK1, was analyzed in the positive analysis fitting direction relative to DMSO as the negative control and baseline of activity. Using a type of enzyme reporter, loss-of-signal activity can be used to understand changes in the enzymatic activity as they relate to the gene SGK1. Furthermore, this assay endpoint can be referred to as a primary readout, because this assay has produced […] where this one serves a enzymatic activity function. To generalize the intended target to other relatable targets, this assay endpoint is annotated to the kinase intended target family, where the subfamily is serine/threonine kinase.
Binding assays used specific radioligands (tritiated, iodinated) with non-radioactive competitive displacement ligands in agonist or antagonist protocols (as indicated) and various reference compounds and inhibitors to titrate specific binding to receptors and transporters. Most enzyme assays (CYPs, kinases, phosphatases, proteases, HDACs) used recombinant protein and specific substrates (fluorescence mostly, some colorimetric and radioactive) and inhibitors, followed by a biochemical separation of substrate and product. All assays for the biochemical HTS were initially run in duplicate at a single concentration (10 uM for CYP450 assays and 25 uM for all others). […]
Take `O=C(Nc1ccc([N+](=O)[O-])cc1Cl)c1cc(Cl)ccc1O`: the call was inactive.
In the case of `N#CSCSc1nc2ccccc2s1`, the call was inactive.
The AC50 is the midpoint of the concentration-response curve, whichever way the signal moves. For `S=C([S-])NCCNC(=S)[S-].[Mn+2]`, the half-maximal activity concentration (AC50) is 10.6 µM (active).

The record behind these values is PubChem BioAssay AID2283220 (EPA ToxCast).
